# Data from the supplement of paper PMC8728848.
# About 410 targets per protein were measured; listed, in parts, are those with the strongest signals and a random draw of the rest.
# Key:
# Assay in all cases: glycan array binding signal (z-score within array); higher = stronger binding
# Conditions in all cases: glycan notation: IUPAC condensed, linker removed
# [1] = target: Fuc(a1-2)Gal(b1-3)GalNAc(b1-3)Gal
# Procedure, shortened: (§1)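 Arrays were curated from the Consortium for Functional Glycomics database, 3228 in total, and kept only where the protein sequence was available. Binding is expressed as a within-array Z-score. This score was averaged across arrays of the same protein sequence at different concentrations or buffers and across linkers, and negative values can be read as non-binding.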
# Fuc(a1-2)Gal(b1-4)Glc = target: Fuc(a1-2)Gal(b1-4)Glc
# Procedure, shortened: as §1
# [2] = target: Fuc(a1-2)Gal(b1-4)GlcNAc(b1-2)Man(a1-3)[Fuc(a1-2)Gal(b1-4)GlcNAc(b1-2)Man(a1-6)]Man(b1-4)GlcNAc(b1-4)[Fuc(a1-6)]GlcNAc
# Procedure, shortened: as §1
# [3] = target: Fuc(a1-2)[Gal(a1-3)]Gal(b1-3)GalNAc(b1-3)Gal(a1-4)Gal(b1-4)Glc
# Procedure, shortened: as §1
# [4] = target: Fuc(a1-2)[Gal(a1-3)]Gal(b1-3)GlcNAc
# Procedure, shortened: as §1
# [5] = target: Fuc(a1-2)[Gal(a1-3)]Gal(b1-4)GlcNAc(b1-2)Man(a1-3)[Fuc(a1-2)[Gal(a1-3)]Gal(b1-4)GlcNAc(b1-2)Man(a1-6)]Man(b1-4)GlcNAc(b1-4)GlcNAc
# Procedure, shortened: as §1
# [6] = target: Fuc(a1-2)[Gal(a1-3)]Gal(b1-4)GlcNAc(b1-6)GalNAc
# Procedure, shortened: as §1
# Gal(a1-3)Gal(b1-3)GlcNAc = target: Gal(a1-3)Gal(b1-3)GlcNAc
# Procedure, shortened: as §1
# [7] = target: Gal(a1-3)Gal(b1-3)GlcNAc(b1-6)GalNAc
# Procedure, shortened: as §1
# [8] = target: Gal(a1-3)Gal(b1-4)GlcNAc(b1-3)GalNAc
# Procedure, shortened: as §1
# Gal(a1-4)GlcNAc = target: Gal(a1-4)GlcNAc
# Procedure, shortened: as §1
# Gal(b1-3)Gal = target: Gal(b1-3)Gal
# Procedure, shortened: as §1
# Gal(b1-3)Gal(b1-4)GlcNAc = target: Gal(b1-3)Gal(b1-4)GlcNAc
# Procedure, shortened: as §1
# [9] = target: Gal(b1-3)GlcNAc(a1-6)Gal(b1-4)GlcNAc
# Procedure, shortened: as §1
# Gal(b1-3)GlcNAc(b1-2)Man = target: Gal(b1-3)GlcNAc(b1-2)Man
# Procedure, shortened: as §1
# [10] = target: Gal(b1-3)GlcNAc(b1-3)Gal(b1-3)GlcNAc
# Procedure, shortened: as §1
# [11] = target: Gal(b1-3)GlcNAc(b1-6)GalNAc
# Procedure, shortened: as §1
# [12] = target: Gal(b1-3)[Fuc(a1-4)]GlcNAc(b1-3)Gal(b1-3)[Fuc(a1-4)]GlcNAc
# Procedure, shortened: as §1
# Gal(b1-4)Glc6S = target: Gal(b1-4)Glc6S
# Procedure, shortened: as §1
# [13] = target: Gal(b1-4)GlcNAc(a1-6)Gal(b1-4)GlcNAc
# Procedure, shortened: as §1
# Gal(b1-4)GlcNAc(b1-2)Man = target: Gal(b1-4)GlcNAc(b1-2)Man
# Procedure, shortened: as §1
# [14] = target: Gal(b1-4)GlcNAc(b1-3)Gal(b1-3)GlcNAc
# Procedure, shortened: as §1
# [15] = target: Gal(b1-4)GlcNAc(b1-3)Gal(b1-4)GlcNAc(b1-3)Gal(b1-4)GlcNAc(b1-2)Man(a1-3)[Gal(b1-4)GlcNAc(b1-3)Gal(b1-4)GlcNAc(b1-3)Gal(b1-4)GlcNAc(b1-2)Man(a1-6)]Man(b1-4)GlcNAc(b1-4)GlcNAc
# Procedure, shortened: as §1
# [16] = target: Gal(b1-4)GlcNAc(b1-6)GalNAc
# Procedure, shortened: as §1
# Gal3S(b1-3)GalNAc = target: Gal3S(b1-3)GalNAc
# Procedure, shortened: as §1
# Gal3S(b1-4)Glc = target: Gal3S(b1-4)Glc
# Procedure, shortened: as §1
# [17] = target: Gal3S(b1-4)[Fuc(a1-3)]GlcNAc
# Procedure, shortened: as §1
# [18] = target: Gal3S(b1-4)[Fuc(a1-3)]GlcNAc6S
# Procedure, shortened: as §1
# Gal4S(b1-4)GlcNAc = target: Gal4S(b1-4)GlcNAc
# Procedure, shortened: as §1
# Gal6S(b1-4)GlcNAc = target: Gal6S(b1-4)GlcNAc
# Procedure, shortened: as §1
binder,measurement,setting,value
Cohesin-hMARCO (Homo sapiens) (protein) LDDLDAVRIKVDTVNAKPGDTVRIPVRFSGIPSKGIANCDFVYSYDPNVLEIIEIEPGDIIVDPNPDKSFDTAVYPDRKIIVFLFAEDSGTGAYAITKDGVFATIVAKVKEGAPNGLSVIKFVEVGGFANNDLVEQKTQFFDGGANVGDTTEPATPTTPVTTPTTTDDLDAASVRIVGSSNRGRAEVYYSGTWGTICDDEWQNSDAIVFCRMLGYSKGRALYKVGAGTGQIWLDNVQCRGTESTLWSCTKNSWGHHDCSHEEDAGVECSVHHHHHH,glycan array binding signal (z-score),[1],3.9
same,glycan array binding signal (z-score),Fuc(a1-2)Gal(b1-4)Glc,0.78
same,glycan array binding signal (z-score),[2],-0.156
same,glycan array binding signal (z-score),[3],-0.528
same,glycan array binding signal (z-score),[4],2.72
same,glycan array binding signal (z-score),[5],-0.358
same,glycan array binding signal (z-score),[6],-0.528
same,glycan array binding signal (z-score),Gal(a1-3)Gal(b1-3)GlcNAc,11.2
same,glycan array binding signal (z-score),[7],2.88
same,glycan array binding signal (z-score),[8],-0.296
same,glycan array binding signal (z-score),Gal(a1-4)GlcNAc,-0.083
same,glycan array binding signal (z-score),Gal(b1-3)Gal,-0.397
same,glycan array binding signal (z-score),Gal(b1-3)Gal(b1-4)GlcNAc,-0.262
same,glycan array binding signal (z-score),[9],-0.309
same,glycan array binding signal (z-score),Gal(b1-3)GlcNAc(b1-2)Man,-0.288
same,glycan array binding signal (z-score),[10],-0.434
same,glycan array binding signal (z-score),[11],1.7
same,glycan array binding signal (z-score),[12],5.33
same,glycan array binding signal (z-score),Gal(b1-4)Glc6S,-0.057
same,glycan array binding signal (z-score),[13],0.044
same,glycan array binding signal (z-score),Gal(b1-4)GlcNAc(b1-2)Man,-0.48
same,glycan array binding signal (z-score),[14],-0.462
same,glycan array binding signal (z-score),[15],0.365
same,glycan array binding signal (z-score),[16],1.21
same,glycan array binding signal (z-score),Gal3S(b1-3)GalNAc,0.13
same,glycan array binding signal (z-score),Gal3S(b1-4)Glc,3.03
same,glycan array binding signal (z-score),[17],-0.386
same,glycan array binding signal (z-score),[18],3.73
same,glycan array binding signal (z-score),Gal4S(b1-4)GlcNAc,-0.154
same,glycan array binding signal (z-score),Gal6S(b1-4)GlcNAc,-0.215
